Among all 87,000 compounds or so, about 360 (0.41%) were called active. The sample holds actives, similar compounds and a random draw of the others, so the mix is not that of the screen. Values without a mark were called inactive. Rule as the data show it: active = cytotoxicity above about 50%; inactive = the rest.
Assay: cytotoxicity in HT1080 fibrosarcoma cells, cell-based, fluorescence readout (AID 620);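 also: cells exposed to compound overnight then 4 h with Alamar Blue; 0% = vehicle DMSO and 100% = killing control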
Conditions: HT1080 viability, at 10 µM, stronger effect = higher value

SMILES | cytotoxicity
Cn1cc(S(=O)(=O)NCc2cccs2)c(=O)n(C)c1=O | 0.5%
CSc1nc(NCC(C)C)nc(N2CCOCC2)n1 | 1%
O=C(COc1ccccc1)N1CCN(S(=O)(=O)c2ccc(Cl)cc2)CC1 | 17.2%
CCCOC(=O)c1[nH]c2c(c1C)C(=O)CC(c1cccs1)C2 (stereo not drawn) | 66.7% (active)
CN(C(=O)c1cc2n(n1)C(C(F)(F)F)CC(c1ccco1)N2)c1ccccc1 (stereo not drawn) | 56.4% (active)
CCc1c(C)nc2ncnn2c1NCCc1ccc(OC)cc1 | 61.9% (active)
CCCCCc1ccc(-c2ccc(=O)[nH]n2)cc1 | 15.3%
O=C(O)CSCCc1ccccn1 | 8.2%
Fc1ccc(Br)cc1C1C=C(c2ccc(Br)cc2)Nc2ncnn21 (stereo not drawn) | -11.5%
Cc1ccc(C)c(CN2C(=O)C3(OCCCO3)c3ccccc32)c1 | -5.2%
Cn1c(=N)n(CC(O)c2ccco2)c2ccccc21 (stereo not drawn) | -14.7%
CC(=O)N1CCN(Cc2ccc(Br)s2)CC1 | -4.4%
O=C(CCl)Nc1cccc(-c2cnc3ccccc3n2)c1 | 98.8% (active)
Cc1nn(-c2ccccc2)c2sc(C(=O)OCN3C(=O)c4ccccc4C3=O)cc12 | -4%
O=C(CN1CCc2ccccc2C1)Nc1ccc(Br)cc1 | -3.2%
COc1ccc(C(=O)n2nc(-c3ccco3)nc2N)cc1 | 25.6%
COc1ccc(C2=Nn3c(nnc3-c3ccncc3)SC2)cc1 | -6.8%
O=c1[nH]c2ccccc2nc1N1CCOCC1 | -5%
CCN(CC)c1ccc(NC(=O)c2cc(OC)cc(OC)c2)c(C)c1 | 59.7% (active)
Cc1cc(C(C)(C)C)nc2[nH]n(-c3ccccc3)c(=O)c12 | -2.1%
O=C(NCc1ccccn1)[C@@H]1C[C@H]1[C@@H](NP(=O)(c1ccccc1)c1ccccc1)c1ccccc1 | -17.9%

SMILES | cytotoxicity
CNc1cc(C)nc(-n2nc(C)cc2C)n1 | 2.1%
CCOc1ccc(NC(=O)c2cc3cc4ccc(OC)cc4nc3o2)cc1 | -4.9%
O=C1CC(c2ccc3c(c2)OCO3)c2cc3c(cc2N1)OCCO3 (stereo not drawn) | 8.1%
CCOc1cc(S(=O)(=O)N2CCC(Cc3ccccc3)CC2)c(OCC)cc1-n1cnnn1 | -6.4%
CC(=O)NC1=NN(C(C)=O)C2(CCCCC2)S1 | 0.7%
O=S(=O)(Nc1ccccn1)c1ccc(Cl)cc1 | -6.1%
O=S(=O)(c1ccccc1)N1c2cc(Cl)ccc2Oc2nc3ccccc3nc21 | -4.7%
Cc1nc(NC(C)C)c2oc3ccccc3c2n1 | -2.5%
Oc1c(CN2CCOCC2)cc(COCc2ccccc2)c2cccnc12 | 20.5%
COc1ccc(C(CC(=O)O)NC(=O)COc2ccc(C)cc2)cc1OC (stereo not drawn) | 4.5%
Cc1cccc2cc(C#N)c(SCC(=O)N3CCC(C)CC3)nc12 | -4.3%
Cc1ccc2nc3sc(C(=O)N4CCOCC4)c(N)c3cc2c1 | 55.8% (active)
CCOC(=O)C1=C(C)NC2=C(C(=O)CC(c3cccs3)C2)C1c1cccs1 (stereo not drawn) | 5.7%
CCOC(=O)CNC(=O)CSc1nnc(Cn2c(=O)sc3ccccc32)n1C | -4.4%
Cc1c(C(=O)OCCOC(C)C)[nH]c2c1C(=O)CC(c1ccco1)C2 (stereo not drawn) | 66.2% (active)
COc1ccc(O)c(C(=O)c2cc(C#N)c(=O)n(CCN3CCOCC3)c2)c1 | 7%
CCCc1nc2sc3ccccc3c(=O)c2c(=O)n1Cc1ccco1 | 21%
O=[N+]([O-])/C(C(Cl)=C(Cl)Cl)=C(\Nc1ccc(F)cc1)n1cncn1 | 10.6%
COC(=O)c1ccc(OC(=O)c2ccc(OCc3c(C)noc3C)c(OC)c2)cc1 | -2%
CCCC(=O)c1c(NC(C)C)cc(C)oc1=O | -2.5%
O=C(C1CC1)N1CCN=C1SCc1ccccc1Cl | -3.4%

SMILES | cytotoxicity
O=C1CC(c2cccs2)c2cc3c(cc2N1)OCCO3 (stereo not drawn) | -3.6%
COC(=O)Nc1nc2ccc(Sc3ccccc3)cc2[nH]1 | 62.2% (active)
O=C(Nc1ccc(N2CCN(C(=O)c3ccc(Cl)cc3)CC2)cc1)c1cc2ccccc2o1 | 7%
COC(=O)c1cc2ccsc2n1Cc1cc(=O)n2ccccc2n1 | 60.2% (active)
CSC1=Nc2sc3c(c2C2=NCCN12)CCCC3 | 7.2%
CN1C(=O)CSc2ccc(NC(=O)N3CCN(c4ccccn4)CC3)cc21 | -6.2%
COc1ccc(-c2cc(C(F)(F)F)n3nc(C)cc3n2)cc1 | -1.8%
Cc1ccc(-c2noc(-c3ccccc3C(=O)N3CCOCC3)n2)cc1 | -2.2%
CCn1cnc2cc(NCc3nc4ccccc4n3C)ccc21 | 1.7%
COc1ccc(C(=O)n2c(-c3ccco3)nc3ccccc32)cc1 | 56.2% (active)
COc1ccc2c(c1)Sc1ccccc1N2CCN(C)C | 58.8% (active)
Cc1nnc(SCC(=O)c2cc(C)n(-c3ccc4c(c3)OCO4)c2C)s1 | 61.4% (active)
COc1cc(NS(=O)(=O)c2cc(C)ccc2OC)c(OC)cc1Cl | -2.6%
CCOc1ccc(-c2cnc(SCC(N)=O)nc2N)cc1 | 3.8%
CCCCOc1ccc(CSc2nncn2N)cc1 | 0.8%
COCCn1nnnc1CN(Cc1ccco1)Cc1cc2cc3c(cc2[nH]c1=O)OCO3 | -10.7%
CC(CN1CCOCC1)C(=O)c1ccccc1 (stereo not drawn) | -9.8%
COc1ccccc1-c1cc(C(F)(F)F)nc(S(=O)(=O)CCCC(=O)O)n1 | -3.7%
Cc1ccc2[nH]c(C(=O)O)c(-c3ccccc3)c2c1 | -8.4%
c1ccc(CSc2ncccn2)cc1 | 4.3%
CC(C(=O)N=c1sc2ccccc2n1C)N1C(=O)C2CC=CCC2C1=O (stereo not drawn) | -11%

From PubChem BioAssay AID620 (Sanford-Burnham Center for Chemical Genomics, 2007)
